We go through 40 compounds from PubChem BioAssay (NCI).

SMILES strings stand for the structures. This is part of a sample that, as a whole, favours compounds with a hit. Of some 79,000 tested, about 15% had one in any assay. A number with no mark means an inactive call. The source made the active and inactive calls. Rule as the data show it: active = growth inhibition above about 70%; inactive = the rest.

The assay can be described thus: NCI Yeast Anticancer Drug Screen. Data for the bub3 strain (AID 167). The settings on record: S. cerevisiae bub3 mutant strain, at 50.0 µM, hits give high values. The gist of the method:
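Growth of a checkpoint-deficient yeast mutant is measured after compound exposure. Values represent inhibition relative to vehicle.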
Consider `c1ccc(-c2c3ccccc3cc3c2ccc2ccccc23)cc1`, for which the growth inhibition is 19.5%.

With `CCCCCCC(C)(C)NC(N)=O`, the growth inhibition was 3.75%.

For `Cc1ncc(N)nc1C`, the growth inhibition is -22.6%.

As for `CC(=O)OCc1ccc(C)cc1`, the growth inhibition is -14.9%.

For the compound `O=C(O)CCc1ccccc1CC(=O)O`, the growth inhibition is -12.3%.

For `CC(=O)O[C@H]1C[C@]2(C)C(CCC3O[C@@]32C)[C@@]2(CC(c3ccoc3)OC2O)[C@@H]1C` (stereo not given in full), the growth inhibition is -23.1%.

As to `CC1=C(CC2C(=O)N(c3ccccc3)S(=O)(=O)NC2C)C(=O)N(c2ccccc2)S(=O)(=O)N1C` (stereo not given), the growth inhibition was -1.65%.

For the compound `O/N=C1/C(=C/c2ccc(F)cc2)CCCC1C(NO)c1ccc(F)cc1` (stereo not given), the growth inhibition is -6%.

As for `COC(=O)N/N=C/c1oc(-c2ccccc2)c(-c2ccccc2)c1[N+](=O)[O-]`, the growth inhibition was -10.1%.

Turning to `COc1ccc(C2C3=C(CC(C)(C)CC3=O)Oc3cc4c(cc32)OCO4)cc1` (stereo not given), the growth inhibition was 0%.

`CN(C)NC(=O)Nc1cccc2ccccc12`: the growth inhibition is -26.9%.

For the compound `CC(C)(C)OC(=O)C1CCC/C1=N/Nc1ccc([N+](=O)[O-])cc1[N+](=O)[O-]` (stereo not given), the growth inhibition is 20.7%.

Take `CC(C)CCCC(C)CCCl` (stereo not given): the growth inhibition is 3.2%.

With `NC(=O)N/N=C(\Cc1nc2ccc(Cl)cc2[nH]c1=O)C(=O)Nc1ccc(Cl)cc1Cl`, the growth inhibition is -0.85%.

As for `Cc1[nH]n(C(=N)N)c(=O)c1CCO`, the growth inhibition is 2%.

As to `CC(=O)OCC1OC(n2cnc([N+](=O)[O-])c2Br)C(OC(C)=O)C1OC(C)=O` (stereo not given), the growth inhibition was 6.05%.

For the compound `CCCCCCCC(CC#N)(CCCCC)CCCCCC` (stereo not given), the growth inhibition is 7.1%.

Turning to `CCN(CC)CCNc1cc(C)nc(/N=C(\N)Nc2ccc(Cl)cc2)n1`, the growth inhibition is 11.6%.

Regarding `O=C(O)c1cc2c([nH]1)-c1cccnc1C(=O)C2=O`, the growth inhibition was -1.4%.

Consider `CC1c2ccccc2-c2ccccc2N1C(=O)c1cccc(C(=O)N2c3ccccc3-c3ccccc3C2C)n1` (stereo not given), for which the growth inhibition is -2.1%.

On to `O=C(O)C12CCCCC1CCCC2` (stereo not given), for which the growth inhibition is -0.75%.

On to `N#CC1(Cc2ccccc2[N+](=O)[O-])c2ccccc2C2C(N1C(=O)c1ccccc1)C2(Cl)Cl` (stereo not given), for which the growth inhibition is 3.15%.

As to `CCn1nnc2c(C(N)=O)ncn2c1=O`, the growth inhibition is -14.8%.

On to `O=C(/C=C/c1ccccc1)NCC(O)CO` (stereo not given), for which the growth inhibition is 0.5%.

As for `CN(C)CCCOc1nc2c(c(=O)n(C)c(=O)n2C)n1C` (tested in a mixture with another compound), the growth inhibition was -18.9%.

In the case of `COc1cc2cccc(N=Cc3cccc(OC)c3OC(C)C)c2cc1OC`, the growth inhibition was -4.6%.

Turning to `O=C(Cc1ccccc1)NC(=O)Nc1ccccc1`, the growth inhibition is -3.1%.

Regarding `COC(=O)c1cc(=O)c2ccc(Cl)cc2[nH]1`, the growth inhibition is -18.3%.

`COc1ccc(SC(N(C)C)=[N+](C)C)cc1`: the growth inhibition is 2.8%.

For the compound `CCN(CC)CCNc1cc(OC)c(N)c2cccnc12`, the growth inhibition was 46.6%.

`Cc1cc(C)nc(NS(=O)(=O)c2ccc(NC(=O)c3cccc4c(Nc5ccc(S(=O)(=O)N=C(N)N)cc5)c5ccc(Cl)cc5nc34)cc2)n1`: the growth inhibition is 13%.

On to `CN(N)c1cc(=O)n(C)c(=O)n1C`, for which the growth inhibition was -3.05%.

As to `C=C(Cl)CSC(C)(C)C`, the growth inhibition was -18.2%.

For `CCCCc1ccc(Nc2nc(OC)c3ncn(C4CC(O)C(CO)O4)c3n2)cc1` (stereo not given), the growth inhibition was 69.5%.

Turning to `c1ccc(CNCCCNCCCCNCCCNCc2ccccc2)cc1`, the growth inhibition is 17.8%.

With `OC1CCC(C2C3CCCCC3C3CCCCC3C2C2CCC(O)CC2)CC1` (stereo not given), the growth inhibition was 97.2% (active).

Consider `CC(=O)Nc1ccc(S(=O)(=O)O)nc1`, for which the growth inhibition is 7.65%.

Turning to `CC1=C(C(=O)NCc2ccccc2)C(/C=C/c2ccccc2)C(C(=O)NCc2ccccc2)=C(C)N1`, the growth inhibition is 4.55%.

Turning to `CCc1ccc(-c2c(-c3ccccc3)c(-c3ccccc3)c(-c3ccccc3)c(-c3ccccc3)c2-c2ccccc2)cc1`, the growth inhibition was -6.3%.

Take `O=C/C(=C1/C=Cc2cc([N+](=O)[O-])ccc2S1)c1ccccc1`: the growth inhibition was -9.05%.
